Values joined by “and” are separate entries in the source; they are usually repeats but may differ in a detail not shown here. Equal values may be shown once. Among all 5,500 compounds or so, about 2,000 (36%) were called active. Roughly 18% stayed inconclusive and do not appear here. Cut-off read from the data, not from the text of the source: active = normalized growth mostly below about 0.91 (no sharp cut-off); inconclusive = no clear call, values can overlap the other calls; inactive = mostly above about 0.92. The list shows a part of the results.
Assay: chemical genetic growth profiling, strain panel (AID 1159580);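 note: tested at 20 µM; growth read once vehicle control cultures reached saturation at 30 °C; 1 = growth at the plate median or of vehicle wells; lower values mean less growth of the strain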
Settings: growth OD

Measured: normalized growth

CN1C(C(=O)Nc2ccccn2)=C(O)c2ccccc2S1(=O)=O
active: S. cerevisiae deletion strains, locus YKL068W, stronger effect = lower value 0.925 | S. cerevisiae deletion strains, locus YLL026W, stronger effect = lower value 0.93 | S. cerevisiae deletion strains, locus YMR205C, strain PFK2, stronger effect = lower value 0.781 | S. cerevisiae deletion strains, locus YNL071W, strain lat1, stronger effect = lower value 0.786 | S. cerevisiae deletion strains, locus YNL248C, strain rpa49, stronger effect = lower value 1.26 [resistant] | S. cerevisiae deletion strains, locus YNL271C, strain bni1, stronger effect = lower value 0.911 | S. cerevisiae deletion strains, locus YNL307C, strain MCK1, stronger effect = lower value 0.82 | S. cerevisiae deletion strains, locus YPR163C, strain tif3, stronger effect = lower value 0.885
inactive: S. cerevisiae deletion strains, locus YKL009W, strain mrt4, stronger effect = lower value 0.963 | S. cerevisiae deletion strains, locus YKL085W, strain MDH1 (second series), stronger effect = lower value 0.935 | S. cerevisiae deletion strains, locus YKL085W, strain MDH1, stronger effect = lower value 0.935 | S. cerevisiae deletion strains, locus YKL160W, strain elf1, stronger effect = lower value 0.933 | S. cerevisiae deletion strains, locus YKL190W, strain CNB1, stronger effect = lower value 1.01 | S. cerevisiae deletion strains, locus YKR001C, strain vps1, stronger effect = lower value 0.969 | S. cerevisiae deletion strains, locus YKR026C, strain gcn3, stronger effect = lower value 0.958 | S. cerevisiae deletion strains, locus YKR091W, strain srl3, stronger effect = lower value 0.968 | S. cerevisiae deletion strains, locus YLL001W, strain dnm1, stronger effect = lower value 0.963 | S. cerevisiae deletion strains, locus YLL041C, strain sdh2, stronger effect = lower value 0.953 | S. cerevisiae deletion strains, locus YLR027C, strain aat2, stronger effect = lower value 0.932 | S. cerevisiae deletion strains, locus YLR039C, strain RIC1, stronger effect = lower value 0.984 | S. cerevisiae deletion strains, locus YLR058C, strain SHM2, stronger effect = lower value 0.982 | S. cerevisiae deletion strains, locus YLR102C, strain apc9, stronger effect = lower value 0.946 | S. cerevisiae deletion strains, locus YLR113W, strain HOG1, stronger effect = lower value 0.934 | S. cerevisiae deletion strains, locus YLR221C, strain rsa3, stronger effect = lower value 0.925 | S. cerevisiae deletion strains, locus YLR258W, strain gsy2, stronger effect = lower value 0.95 | S. cerevisiae deletion strains, locus YLR262C, strain YPT6 (second series), stronger effect = lower value 0.919 | S. cerevisiae deletion strains, locus YLR262C, strain YPT6, stronger effect = lower value 0.998 | S. cerevisiae deletion strains, locus YLR268W, strain sec22, stronger effect = lower value 0.921 | S. cerevisiae deletion strains, locus YLR320W, strain mms22, stronger effect = lower value 0.881 | S. cerevisiae deletion strains, locus YLR330W, strain CHS5, stronger effect = lower value 0.967 | S. cerevisiae deletion strains, locus YLR342W, strain FKS1 (second series), stronger effect = lower value 0.94 | S. cerevisiae deletion strains, locus YLR342W, strain FKS1, stronger effect = lower value 0.931 | S. cerevisiae deletion strains, locus YLR357W, strain rsc2, stronger effect = lower value 1 | S. cerevisiae deletion strains, locus YLR370C, strain arc18, stronger effect = lower value 0.985 | S. cerevisiae deletion strains, locus YLR371W, strain rom2, stronger effect = lower value 0.95 | S. cerevisiae deletion strains, locus YLR384C, strain iki3, stronger effect = lower value 0.961 | S. cerevisiae deletion strains, locus YLR418C, strain cdc73, stronger effect = lower value 0.905 | S. cerevisiae deletion strains, locus YML016C, strain PPZ1, stronger effect = lower value 0.965 | S. cerevisiae deletion strains, locus YML032C, strain rad52, stronger effect = lower value 0.954 | S. cerevisiae deletion strains, locus YML120C, strain ndi1, stronger effect = lower value 0.95 | S. cerevisiae deletion strains, locus YML124C, strain tub3, stronger effect = lower value 0.95 | S. cerevisiae deletion strains, locus YMR058W, strain fet3, stronger effect = lower value 0.961 | S. cerevisiae deletion strains, locus YMR078C, strain ctf18, stronger effect = lower value 0.926 | S. cerevisiae deletion strains, locus YMR125W, strain sto1, stronger effect = lower value 0.985 | S. cerevisiae deletion strains, locus YMR129W, stronger effect = lower value 0.935 | S. cerevisiae deletion strains, locus YMR223W, strain ubp8, stronger effect = lower value 0.97 | S. cerevisiae deletion strains, locus YMR231W, strain pep5, stronger effect = lower value 0.97 | S. cerevisiae deletion strains, locus YMR263W, strain SAP30, stronger effect = lower value 0.996 | S. cerevisiae deletion strains, locus YMR307W, strain GAS1, stronger effect = lower value 0.836 and 1 | S. cerevisiae deletion strains, locus YNL067W, strain RPL9B, stronger effect = lower value 1 | S. cerevisiae deletion strains, locus YNL128W, strain TEP1, stronger effect = lower value 1.02 | S. cerevisiae deletion strains, locus YNL153C, strain GIM3, stronger effect = lower value 0.984 | S. cerevisiae deletion strains, locus YNL175C, strain NOP13, stronger effect = lower value 0.971 | S. cerevisiae deletion strains, locus YNL183C, strain NPR1, stronger effect = lower value 0.919 | S. cerevisiae deletion strains, locus YNL197C, strain WHI3, stronger effect = lower value 0.97 | S. cerevisiae deletion strains, locus YNL209W, strain ssb2, stronger effect = lower value 0.982 | S. cerevisiae deletion strains, locus YNL224C, strain SQS1, stronger effect = lower value 0.968 | S. cerevisiae deletion strains, locus YNL233W, strain BNI4, stronger effect = lower value 0.993 | S. cerevisiae deletion strains, locus YNL250W, strain rad50, stronger effect = lower value 0.923 | S. cerevisiae deletion strains, locus YNL298W, strain CLA4, stronger effect = lower value 0.935 | S. cerevisiae deletion strains, locus YNL322C, strain KRE1 (second series), stronger effect = lower value 0.943 | S. cerevisiae deletion strains, locus YNL322C, strain KRE1, stronger effect = lower value 0.973 and 1 | S. cerevisiae deletion strains, locus YNR049C, strain mso1, stronger effect = lower value 0.964 | S. cerevisiae deletion strains, locus YNR052C, strain pop2, stronger effect = lower value 0.965 | S. cerevisiae deletion strains, locus YOL006C, strain TOP1, stronger effect = lower value 0.999 | S. cerevisiae deletion strains, locus YOL012C, strain htz1 0.613 | S. cerevisiae deletion strains, locus YOL147C, strain pex11, stronger effect = lower value 0.944 | S. cerevisiae deletion strains, locus YOR001W, strain rrp6, stronger effect = lower value 0.92 | S. cerevisiae deletion strains, locus YOR061W, strain CKA2, stronger effect = lower value 0.976 | S. cerevisiae deletion strains, locus YOR069W, strain VPS5, stronger effect = lower value 0.966 | S. cerevisiae deletion strains, locus YOR070C, strain gyp1, stronger effect = lower value 0.973 | S. cerevisiae deletion strains, locus YOR080W, strain dia2, stronger effect = lower value 0.978 | S. cerevisiae deletion strains, locus YOR083W, strain WHI5 (second series), stronger effect = lower value 0.99 | S. cerevisiae deletion strains, locus YOR083W, strain WHI5, stronger effect = lower value 0.946 | S. cerevisiae deletion strains, locus YOR106W, strain vam3, stronger effect = lower value 0.965 | S. cerevisiae deletion strains, locus YOR136W, strain idh2, stronger effect = lower value 0.988 | S. cerevisiae deletion strains, locus YOR144C, strain elg1, stronger effect = lower value 0.953 | S. cerevisiae deletion strains, locus YOR184W, strain ser1, stronger effect = lower value 0.961 | S. cerevisiae deletion strains, locus YOR231W, strain MKK1, stronger effect = lower value 0.945 | S. cerevisiae deletion strains, locus YOR265W, strain rbl2, stronger effect = lower value 0.967 | S. cerevisiae deletion strains, locus YOR270C, strain vph1, stronger effect = lower value 0.954 | S. cerevisiae deletion strains, locus YOR290C, strain snf2, stronger effect = lower value 0.971 | S. cerevisiae deletion strains, locus YOR316C, strain cot1, stronger effect = lower value 0.95 | S. cerevisiae deletion strains, locus YPL051W, strain arl3, stronger effect = lower value 0.961 | S. cerevisiae deletion strains, locus YPL055C, strain LGE1, stronger effect = lower value 0.987 | S. cerevisiae deletion strains, locus YPL078C, strain atp4, stronger effect = lower value 0.95 | S. cerevisiae deletion strains, locus YPL106C, strain sse1, stronger effect = lower value 0.989 | S. cerevisiae deletion strains, locus YPL240C, strain hsp82, stronger effect = lower value 0.953 | S. cerevisiae deletion strains, locus YPL241C, strain CIN2, stronger effect = lower value 0.967 | S. cerevisiae deletion strains, locus YPL256C, strain CLN2, stronger effect = lower value 0.907 | S. cerevisiae deletion strains, locus YPR119W, strain clb2, stronger effect = lower value 0.931 | S. cerevisiae deletion strains, locus YPR141C, strain kar3, stronger effect = lower value 0.923 | S. cerevisiae deletion strains, locus YPR167C, strain met16, stronger effect = lower value 0.962 | S. cerevisiae deletion strains, strain wtn01, stronger effect = lower value 0.961 | S. cerevisiae strains, strain wild type, stronger effect = lower value 0.984

Reference: PubChem BioAssay AID1159580 (chemical genetic matrix, 2015)
